Smad3 inh = inhibitors of human Smad3 transcription factor binding | TR-FRET Smad3/Dy647-FoxH1 peptide binding, europium anti-His | inhibition, % at 25 µM | 88,000 tested, 0.29% active | AID 630;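 active means compounds that reduce the energy-transfer binding signal between the protein and its labelled peptide by more than half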
Candida biofilm = kills Candida albicans biofilms; AID 834; C. albicans biofilm + clotrimazole, Alamar Blue; 85,000 tested, 0.14% active; inhibition, % at 6 µM;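 active means inhibition above 20%; inactive means inhibition below 20%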;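 further: preformed 24 hr biofilms exposed to compound for 48 hr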
ERa SRC1 inh = blocks coactivator binding to human estrogen receptor alpha; inhibition, % at 25.6 µM; P03372; 86,000 tested, 1.7% active; AID 629; TR-FRET ER-alpha LBD / SRC-1 peptide, estradiol-bound; in the data active means inhibition above about 50%
Target sequence (P03372 whole entry, looked up, the tested form may be a part): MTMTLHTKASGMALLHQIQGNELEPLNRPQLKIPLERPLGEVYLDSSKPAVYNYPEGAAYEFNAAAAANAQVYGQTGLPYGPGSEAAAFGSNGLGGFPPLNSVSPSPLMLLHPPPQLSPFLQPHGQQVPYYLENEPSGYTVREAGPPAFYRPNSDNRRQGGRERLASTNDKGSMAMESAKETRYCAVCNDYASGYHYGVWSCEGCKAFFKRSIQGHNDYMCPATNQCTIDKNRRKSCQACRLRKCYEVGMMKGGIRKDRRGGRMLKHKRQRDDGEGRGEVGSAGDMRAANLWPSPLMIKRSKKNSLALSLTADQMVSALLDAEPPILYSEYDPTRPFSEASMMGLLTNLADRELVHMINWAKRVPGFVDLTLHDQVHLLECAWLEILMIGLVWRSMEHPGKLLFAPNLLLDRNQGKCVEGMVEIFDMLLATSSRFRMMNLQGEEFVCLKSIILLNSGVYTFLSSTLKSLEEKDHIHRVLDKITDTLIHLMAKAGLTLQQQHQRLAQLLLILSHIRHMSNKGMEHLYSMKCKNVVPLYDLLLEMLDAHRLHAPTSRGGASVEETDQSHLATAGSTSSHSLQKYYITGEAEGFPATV
ERb coact inh = ER-beta (human) coactivator binding inhibition; Q92731; TR-FRET ER-beta LBD / SRC1-Cy5 peptide binding; receptor agonist-loaded with 1 µM estradiol; inhibition, % at 25.6 µM; 86,000 tested, 1.3% active;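 active means compounds whose percent inhibition of the receptor-coactivator binding signal exceeds about 50% in the single-dose screen, limit read from the data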
ERa SRC1 pot = enhances coactivator binding to human estrogen receptor alpha. P03372. coactivator binding (% of control), % at 25.6 µM. 86,000 tested, 1.3% active. TR-FRET ERalpha-LBD/SRC-Cy5 coactivator binding, 2 h; 100 = basal binding, no effect; in the data active means activity above about 200%;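 further: binding measured in presence of low estradiol as agonist stimulus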
Of the large screens only hits and unclear results are named; the others gave an inactive call; [ ] = another dose, or the depositor's remark. Hits are enriched below; roughly 3.8% of the tested compounds scored in any of these assays.

Cn1nc(-c2ccc(C(=O)Nc3cccc(Cl)c3)cc2)c2ccccc2c1=O	ERa SRC1 pot 261
Cc1cc(Nc2ccc(N=Nc3ccc(O)c4ncccc34)cc2)nc(C)n1	none (no result: Candida biofilm, ERa SRC1 inh, ERb coact inh, ERa SRC1 pot)
CC(C)(C)c1nnc2sc(SCC(=O)c3ccccc3)nn2c1=O	none
c1ccc(OCCOCCN2CCOCC2)cc1	Candida biofilm 62.5
CN1C(=O)c2ccccc2C(C(=O)NCC2CCCO2)C1c1c[nH]c2ccccc12 (centres undefined)	ERb coact inh 81[fluorescence artefact?]
COc1cc(C2SCCCCCCCCCCSC(c3ccc(O)c(OC)c3)SCCCCCCCCCCS2)ccc1O (centres undefined)	none (no result: Candida biofilm, ERa SRC1 inh, ERb coact inh, ERa SRC1 pot)
CN(CC(=O)NC(c1ccccc1)c1ccccc1)Cc1nc2ccccc2c(=O)[nH]1	none
Cc1ccc(NC(=O)COc2ccc(-n3cnnn3)cc2)cc1C	ERa SRC1 inh 74.4[fluorescence artefact?], ERb coact inh 69.3
Cc1c(Cl)cc(C(C)(C)C)c(O)c1Cc1c(C)c(Cl)cc(C(C)(C)C)c1O	none (no result: Candida biofilm, ERa SRC1 inh, ERb coact inh, ERa SRC1 pot)
c1coc(-c2nc(-c3ccncc3)no2)c1	none
C[C@@H]1C[C@H](C)CN(S(=O)(=O)c2cc(Cl)c(Oc3ccc([N+](=O)[O-])cc3Cl)c(Cl)c2)C1	none (no result: Candida biofilm, ERa SRC1 inh, ERb coact inh, ERa SRC1 pot)
O=C(O)c1c[nH]c2ccc(S(=O)(=O)N3CCOCC3)cc12	none
c1ccc(-c2nnc3sc(Cc4cccs4)nn23)cc1	ERa SRC1 inh 64[fluorescence artefact?], ERb coact inh 57
O=C(CSc1nc2c(c(C(F)(F)F)n1)CCc1ccccc1-2)NCc1ccc(F)cc1	ERa SRC1 pot 229
CCOC(=O)c1cnn(-c2sc(C(=O)OCC)c(C)c2C(=O)OCC)c1N	ERa SRC1 inh 63[fluorescence artefact?], ERb coact inh 64[fluorescence artefact?]
O=S(=O)(Nc1ccc(N2CCOCC2)cc1)c1cccs1	ERa SRC1 inh 97.1[fluorescence artefact?], ERb coact inh 75.6[fluorescence artefact?]
C[C@@]12C[C@H](O)[C@@H]3[C@H](CCC4=CC(=O)CC[C@]43C)[C@H]1CC[C@H]2c1csc(-c2ccccc2)n1	none (no result: Candida biofilm, ERa SRC1 inh, ERb coact inh, ERa SRC1 pot)
CC1=C(C)[N+](=O)C2(O)CCCCC2(C)N1[O-] (centres undefined)	none
C#CC[N+]1(CC#Cc2ccc(C#CC[N+]3(CC#C)CCOCC3)cc2)CCOCC1	ERb coact inh 60[fluorescence artefact?]
Nc1ccc(C(=O)Nc2ccc3nc(-c4cccnc4)[nH]c3c2)cc1	none
CCc1nnc(NC(=O)C2Cc3ccccc3CN2S(=O)(=O)c2cccs2)s1 (centres undefined)	ERa SRC1 inh 55 (no result: Candida biofilm)
CC(C)COC(=O)Cn1cnc2ccc(Br)cc2c1=O	none
c1ccc(C2=NN[C@@H]3c4ccccc4-c4ccccc4N3C2)cc1	none (no result: Candida biofilm, ERa SRC1 inh, ERb coact inh, ERa SRC1 pot)
O=C(O)CC1Sc2ccccc2NC1=O (centres undefined)	none
C1=CC2c3ccccc3NC(c3ccncc3)C2C1 (centres undefined)	none
N#Cc1c(N)nc(SCc2ccncc2)c(C#N)c1-c1cccs1	ERa SRC1 pot 267[fluorescence artefact?]
Cc1cc(C)cc(OCC(=O)NCCN2CCOCC2)c1	ERb coact inh 85[fluorescence artefact?]
Cc1cnc(C(=O)Nc2ccccc2-c2ccc(C)o2)cn1	none
CCOc1cc(N2CCOCC2)c(OCC)cc1NC(=O)COC(=O)c1cc(C)oc1C	none
Cc1ccc(C)c(-c2nc3ccc(N)cc3[nH]2)c1	none
Cc1nccn1CCC(=O)O	none
Cc1ccc(-c2csc(N3CCC(NS(=O)(=O)c4ccc5c(c4)OCCO5)CC3)n2)cc1	none
CN1CCN(c2ccc(NC(=O)COc3ccccc3Cl)cc2)CC1	ERa SRC1 inh 57[fluorescence artefact?], ERb coact inh 72[fluorescence artefact?]
Cc1cc(C)cc(OCC(=O)Nc2ccc(N3CCCC3)cc2)c1	ERa SRC1 inh 97[fluorescence artefact?], ERb coact inh 71
CCOc1ccc2nc(Nc3nc4c(c(=O)[nH]3)CCC4)nc(C)c2c1	ERa SRC1 inh 52[fluorescence artefact?]
O=C(Nc1ccc2c(c1)nc1n2CCOC1)c1ccco1	none
O=C(O)CNC(=O)c1ccccc1O	none (no result: Candida biofilm, ERa SRC1 inh, ERb coact inh, ERa SRC1 pot)
CC(C)C(=O)Nc1ccc(C(=O)NC2CCSC2=O)cc1 (centres undefined)	ERa SRC1 pot 204
Cc1cccc(OCC(=O)Nc2ccc(N3CCCC3)cc2)c1C	ERa SRC1 inh 95[fluorescence artefact?], ERb coact inh 59[fluorescence artefact?]
O=C(Nc1ccc2c(c1)OCO2)c1cnn2c(C(F)(F)F)cc(-c3ccco3)nc12	none
Cc1nc2ncnn2c(N2CCN(C(=O)Cc3cccs3)CC2)c1C	ERa SRC1 inh 90[fluorescence artefact?], ERb coact inh 85[fluorescence artefact?]
O=C1CC[C@H](NC(=O)c2ccccc2)C(=O)N1	none (no result: Candida biofilm, ERa SRC1 inh, ERb coact inh, ERa SRC1 pot)
CCCn1c(SCC(=O)NC(=O)NCc2ccco2)n[nH]c1=O	ERa SRC1 inh 74[fluorescence artefact?], ERb coact inh 63[fluorescence artefact?]
CC(=O)C1=C(O)C=C(c2ccco2)CC1c1ccco1 (centres undefined)	ERb coact inh 50[fluorescence artefact?]
Cc1nnc(SCC(=O)NC(=O)NCc2ccco2)n1Cc1ccccc1	ERa SRC1 inh 52
CCOc1ccc2nc(Nc3nc(CSc4nnnn4-c4ccccc4)cc(=O)[nH]3)nc(C)c2c1	ERa SRC1 inh 70[fluorescence artefact?], ERa SRC1 pot 216[fluorescence artefact?]
Cc1cc(C)cc(OCC(=O)Nc2ccc(F)cc2)c1	none
Cn1nnnc1SCC(=O)Nc1nc(-c2ccccc2)c(-c2ccccc2)o1	ERa SRC1 pot 391
Cc1ccccc1NC(=O)CSc1nc(N)c(C#N)c(-c2cccs2)c1C#N	ERb coact inh 51[fluorescence artefact?], ERa SRC1 pot 319[fluorescence artefact?]
C[C@H](Br)C(=O)c1ccc2cc(Br)c3ccccc3c2c1	none (no result: Candida biofilm, ERa SRC1 inh, ERb coact inh, ERa SRC1 pot)
COCCCNc1nc2c([nH]1)c(=O)[nH]c(=O)n2C	ERb coact inh 52.2
O=C(O)c1nnsc1-c1ccc(-c2snnc2C(=O)O)cc1	none (no result: Candida biofilm, ERa SRC1 inh, ERb coact inh, ERa SRC1 pot)
COc1ccc(-c2nnc3sc(-c4ccccn4)nn23)cc1	none
COc1ccc(C(=O)Nc2nnc(-c3ccco3)s2)cc1	ERa SRC1 pot 462.7[fluorescence artefact?]
Clc1ccc(-c2nnc3sc(-c4ccccn4)nn23)cc1	none
CCc1cccc2c(C(=O)COC(=O)c3nn(C)c(=O)c4ccccc34)c[nH]c12	none
CCN(CC)C(=O)CSc1nc(-c2cccs2)cc(-c2cccs2)c1C#N	none
Cc1cc(C(F)(F)F)c2c(N)c(C(=O)Nc3cc(C)on3)sc2n1	ERa SRC1 pot 214[fluorescence artefact?]
Nc1nc(-c2ccco2)c(-c2ccco2)s1	ERb coact inh 53.9
O=C1Nc2ccccc2SC(c2ccccc2)C1O (centres undefined)	ERa SRC1 inh 95, ERb coact inh 88
FC(F)(F)c1cc(NC(=S)N2c3ccccc3-n3cccc3[C@H]2c2cccnc2)cc(C(F)(F)F)c1	none (no result: Candida biofilm, ERa SRC1 inh, ERb coact inh, ERa SRC1 pot)
COC(=O)[C@H](C)NC(=O)Nc1ccc(C)c(C)c1	none
Oc1ccc(CNc2ccccc2F)c2cccnc12	ERb coact inh 62[fluorescence artefact?]
COc1ccccc1C(=O)Nc1nnc(-c2ccco2)s1	ERa SRC1 pot 242.1
Cc1c(N2C(=O)c3ccc4c5c(ccc(c35)C2=O)CC4)c(=O)n(-c2ccccc2)n1C	ERa SRC1 inh 95.4[fluorescence artefact?], ERb coact inh 91.7[fluorescence artefact?]
CCn1c(SCC(=O)Nc2ccccc2C)nnc1-c1ccccc1O	none
CSc1nc2ccc3nc(NC(=O)c4ccc(Cl)s4)sc3c2s1	ERa SRC1 inh 58.8[fluorescence artefact?]
C=CCn1c(SCC(=O)NC(=O)NCc2ccco2)nc2sc(CC)cc2c1=O	ERa SRC1 inh 74, ERb coact inh 65
Cc1nc2ccc3nc(NC(=O)c4ccc5c(c4)OCCO5)sc3c2s1	ERa SRC1 inh 62[fluorescence artefact?], ERa SRC1 pot 418[fluorescence artefact?]
CCc1nnc(NC(=O)CSc2nnc(-c3ccc(S(=O)(=O)N4CCCC4)cc3)n2CC)s1	ERb coact inh 53.6[fluorescence artefact?]

Screens deposited in PubChem BioAssay by several laboratories.
